Experimental data as given in ChEMBL document CHEMBL3988442, “University of Dundee, Small-Polar-MMV Screening Library” (2021).
About 13,000 (27%) of roughly 48,000 compounds showed an effect of 50% or more. The list shows a part of the results.

What follows are compounds tested on Wolbachia pipientis (assay: Anti-Wolbachia Cell-Based Screen). Settings: 5 µM.
Assay type: functional
Parameters: scale not given: in the data most compounds retested in dose-response had high values

Compound | Percent Effect [%]
C[C@@H]1CN(C(=O)Cc2ccsc2)C[C@]12CCN(CCN(C)C)C2=O | 171.4
CCOc1ncccc1C(=O)N1CCCC(n2nc(C)nc2C)C1 (centres undefined) | -3.094
CN(CC(=O)NCC(C)(C)c1ccc2c(c1)OCO2)c1cnccn1 | -4.592
COc1ccc(-n2ccc(CNCc3cccc(OC)c3)n2)cc1 | -0.2636
O=C(NC1CC1)N1CCCC2(CCCCN2)C1.O=C(O)C(F)(F)F (centres undefined) | -8.648
Cc1nnc([C@@]23CCO[C@@H]2CCN(Cc2scnc2C)C3)o1 | 102.2
O=C(O)C(F)(F)F.O=C(O)C(F)(F)F.c1cncc(CN2CCOC(c3ncn4c(C5CC5)cccc34)C2)c1 (centres undefined) | -19.22
Cc1noc(C)c1C(=O)N1C[C@H]2CCC[C@@]2(COc2ccccn2)C1.O=C(O)C(F)(F)F | -9.504
COc1ccc(NC(=O)CSc2nc(C)c(C)c(C)c2C#N)cn1 | 14.78
CN1CCCN(C(=O)c2nc3sccn3c2-c2ncc[nH]2)CC1 | 108
COc1ccccc1CN(Cc1cccc(C)c1)C(=O)[C@@H](N)CC(=O)O | 3.134
O=C1CN(C(=O)C2CCCOC2)CCN1Cc1ccc(Cl)cc1 (centres undefined) | -1.465
Cc1nc(CNC(=O)N(Cc2ccccc2)CC(C)(C)O)oc1C | -21.53
CCN(C)CC(C)Cn1cnc(-c2ccccc2)c1-c1cncn1CC (centres undefined) | 1.36
OC[C@H]1CCN(Cc2ccc3ccccc3n2)C[C@@H]1O | -11.71
N#Cc1cc(NS(=O)(=O)c2ccc(C(=O)O)cc2F)ccc1F | -1.66
N#Cc1ccccc1N1CCCN(CC(=O)Nc2ccc(Cl)cn2)CC1 | -6.971
O=C1N(CCC2CCCCC2)CCCC1(O)CNCCc1ccccc1 (centres undefined) | 4.403
Cn1cc(C(=O)Nc2cccc(F)c2)ccc1=O | 0.158
CS(=O)(=O)NC1CCN(Cc2coc(-c3ccc(Cl)cc3)n2)CC1 | 11.26
Cc1ccc(CSc2nc(N)cc(NCCC(N)=O)n2)cc1 | -9.969
CCCc1noc(CCC(=O)N2CCCC(n3ccnc3C)C2)n1 (centres undefined) | 4.516
NC(=O)CCC1CCCN(c2ccc3ccc(F)cc3n2)C1 (centres undefined) | 91.08
Cc1cc(C)cc(OCCN(C)Cc2cscn2)c1 | -4.131
COCCN1CC(=O)N2CC[C@@H](O)C[C@H]2C1=O | 111.7
COCCN1CCC(CNC(=O)CCc2cc(F)ccc2F)C1 (centres undefined) | -0.9804

Compound | Percent Effect [%]
CC(=O)N1CCCC1c1ccc(CN2CCOCC2)cn1 (centres undefined) | 123.1
Cc1nc(COc2ccc(OC(C)C(N)=O)cc2)oc1C (centres undefined) | 1.86
Cn1c(NC(=O)CNC(=O)C2CCCC2)nc2cc(Cl)ccc21 | 10.58
Cc1cc(C(F)F)nn1C(C)C(=O)NCc1ncc[nH]1 (centres undefined) | 132.9
CCc1nc(C2CCCN2C(=O)CCCn2cncn2)no1 (centres undefined) | 114.2
COc1ccc(S(=O)(=O)N2CCN(C)c3ncccc3C2)cc1.O=C(O)C(F)(F)F | 100.8
CC(C)COC(=O)N1CC(=O)N(CCCc2ccccc2)CC(O)C1 (centres undefined) | 111
CCN(Cc1ccc2c(c1)OCCO2)C(=O)NCc1nc(C)cs1 | -0.008456
CCCc1cc(NCCn2cccn2)n2nccc2n1 | -0.5952
Cc1cc(NC(=O)CN(C)C2CCCN(c3cccnn3)C2)n(C)n1 (centres undefined) | -4.115
CCC(Nc1nc(CCN)nc2ccccc12)c1cc(C)ccn1 (centres undefined) | 5.857
Cc1ccc2cccc(S(=O)(=O)N(C)CC3CCN(C)CC3)c2n1 | 117.6
CN1CC(c2cc(O)nc(NCc3cccc(F)c3)n2)CC1=O (centres undefined) | 104.4
CNC(=O)C1CN(C(=O)c2cccnc2)CCN(S(C)(=O)=O)C1 (centres undefined) | 102.1
COCCOC[C@]1(CNCc2cccc(OC)c2)C[C@@H](O)[C@@H](O)C1.Cl | 2.999
Cc1nn(C)c(Cl)c1C1CCCN1C(=O)c1ccc(O)nc1 (centres undefined) | 94.29
CCn1ncc2c1C(COC)N(C(=O)CCc1ccccc1)CC2.O=C(O)C(F)(F)F (centres undefined) | 87.3
CS(=O)(=O)N1CCOCC2(CN(Cc3ccc(F)cc3)CCO2)C1.O=C(O)C(F)(F)F (centres undefined) | -3.432
CCOCC1CCN(C(=O)Nc2ccc3c(c2)CCCN3C)C1 (centres undefined) | -6.058
NC(=O)c1ccc(C(=O)N2CCCCC2C2OCCO2)cc1 (centres undefined) | -10.24
CNC(=O)c1cccc(CC2COCCN(Cc3ccc(C)o3)C2)n1 (centres undefined) | 193.8
CCN1CCN(C(=O)c2scnc2C)CC1 | 114.5
O=S(=O)(NCc1ccccc1Cn1cncn1)N1CCCCC1 | 112.9
O=C(O)C(F)(F)F.O=C1COC2(CCN(Cc3ccoc3)CC2)CN1CCn1cccn1 | 2.726
Cc1ccc(-c2cc(C(=O)N3CCCC3c3cccnc3)[nH]n2)o1 (centres undefined) | -6.11
CC(C)OCCN1CCN(C(=O)c2cc(-n3cccn3)ccn2)CC1 | -9.064

Compound | Percent Effect [%]
O=C(NCc1nc(C2CCCCC2)no1)C1CC(=O)N(C2CCCC2)C1 (centres undefined) | -9.19
CN1CCCC1CCn1ccnc1-c1nc(-c2ccccc2)no1 (centres undefined) | -1.363
Cc1ncc(CNc2cnccc2CO)s1 | 7.83
CCn1cc(CN2CCCn3nc(CNC(=O)C4CCC4)cc3C2)cn1 | 6.964
CN(Cc1cn2c(n1)CN(C(=O)N(C)C)CC2)Cc1ccco1 | 3.747
Cc1ccn(-c2ccccc2NCc2ccccn2)n1 | 5.866
Cc1cc(C)c2nc(C)cc(C(=O)NCc3csc(N(C)C)n3)c2c1 | -46.67
Cc1cc(NC(=O)NCC(C)N2CCOCC2)n(C)n1 (centres undefined) | 113
CN(Cc1ccc2c(c1)OCO2)Cc1nc2c(cnn2C)c(=O)[nH]1 | 5.823
Cn1cnc(S(=O)(=O)N2CCN(CC3CC3)c3ncccc3C2)c1.O=C(O)C(F)(F)F.O=C(O)C(F)(F)F | -19.75
CC(C)CNC(=O)CCN1C(=O)CCc2cc(F)ccc21 | -21.96
CCOC(=O)CCC(=O)N1CCC(CSCc2ccco2)CC1 | -5.481
CCc1sc(C(=O)Nc2cnn(CC(N)=O)c2)cc1C | -1.226
O=C(c1ccc[nH]1)N1CCc2cc(S(=O)(=O)N3CCOCC3)ccc2C1 | 106.5
CCCN(C(=O)c1ocnc1C)C1CCCN(Cc2ccccc2)C1 (centres undefined) | -1.253
CC(C)Nc1ncccc1C(=O)NC1CC(=O)N(CC(F)(F)F)C1 (centres undefined) | 5.646
CCOc1ccc(OCC(O)CN2CCN(S(C)(=O)=O)CC2)cc1 (centres undefined) | 152.9
CS(=O)(=O)c1nccn1Cc1ccc(F)cc1Cl | -6.222
COCCN1C[C@@H]2CN(Cc3ccsc3)CCC[C@]2(C(=O)O)C1.O=C(O)C(F)(F)F.O=C(O)C(F)(F)F | 4.755
COC(=O)c1cc(C(=O)N2CCCCCC2)n(-c2ccccc2)n1 | -9.69
O=C(N1CCCC1)N1CCN(c2ccc(Cl)nn2)C(=O)C1 | 104
Cc1c2nnn(CC(=O)N(C)C)c(=O)c2nn1C | 15.44
CC(C)C1CN(C(=O)c2ccsc2)CCS1 (centres undefined) | 1.544
O=C(NCc1csc(Br)c1)Nc1cn[nH]c1 | 91.45
O=C(CNCc1ccccc1Cn1cccn1)Nc1cnccn1 | 109.9
Cc1ncsc1CN1Cc2cn(C)nc2C(COCC2CC2)C1.O=C(O)C(F)(F)F.O=C(O)C(F)(F)F (centres undefined) | 13.37

Compound | Percent Effect [%]
CC(C)c1cc(CN2CCC(N)CC2)no1 | 118.3
CCc1cc(CNC(=O)N2Cc3ccccc3N(C)CC2C)on1 (centres undefined) | 12.48
CCC(CC)n1nc(C)cc1NC(=O)C1CCCO1 (centres undefined) | 0.9599
O=C1COc2cc(C(=O)N3CCCC(n4ccnc4)C3)ccc2N1 (centres undefined) | -12.82
N[C@H]1CN(S(=O)(=O)c2ccccc2)C[C@@H]1C1CC1 | -7.486
O=C(CC1CC1)N1CCn2cc(Cn3cncn3)nc2C1 | 0.5446
COCC(=O)N1CCC2(CCCN(Cc3ccc(Cl)cc3)CC2)CC1 | -3.814
O=C(C1CCC1)N1CCOc2cccc(F)c21 | -0.5451
O=C1CCc2cc(S(=O)(=O)NCc3cc4n(n3)CCCNC4)ccc2N1 | -2.764
CSc1ncccc1C(=O)NCc1ccc(CS(=O)(=O)NC(C)C)cc1 | 2.17
O=C(O)C(F)(F)F.O=C(O)C(F)(F)F.c1cncc(CN2CCc3ncnc(C4CC4)c3CC2)c1 | 8.838
CC(C(=O)NCC1(c2c(F)cccc2F)CCCC1)S(C)(=O)=O (centres undefined) | 26.11
O=C(C1CCCO1)N1CCC2(CC1)COCCN(Cc1ccncc1)C2.O=C(O)C(F)(F)F.O=C(O)C(F)(F)F (centres undefined) | -9.895
C1CN(CC2CCOCC2)Cc2c(COCC3CC3)nnn2C1.O=C(O)C(F)(F)F | 2.92
CCCc1nc(C)cc(N2CCC3(CCC(=O)N(CCCO)C3)CC2)n1 | 11.58
CC(NCc1ccc(OCC(N)=O)cc1)c1ccc(Cl)c(Cl)c1.Cl (centres undefined) | 11.22
c1ccc(C2CN(c3ncnc4[nH]cnc34)CCO2)cc1 (centres undefined) | 11.05
CN1[C@H]2CC[C@@H]1CN(C(=O)c1nnc3n1CCCC3)CC2 | 1.056
CCNC(=O)O[C@H]1COCCN(c2nc3ccccc3s2)C1 | 2.544
Cc1nc(C)n(CC2CCCN2c2ccnc(-c3ccccc3)n2)n1 (centres undefined) | 6.693
CCn1cc(CN2CC3CCCN3C[C@H]2C)c(C)n1 (some centres undefined) | -10.13
CC(CC(=O)N1CCCS1(=O)=O)c1ccccc1C(F)(F)F (centres undefined) | -9.75
C=C(C)COc1cccc(CNCc2nc3ccccc3c(=O)[nH]2)c1 | -21.19
COCC1CN(C(=O)C2=CCCCC2)Cc2cnn(CC3CC3)c21 (centres undefined) | 3.854
O=C(Nc1ccc(CCN2CCC(O)CC2)cc1)C1CCOCC1 | 8.941
C/C=C(/C)C(=O)NS(=O)(=O)c1ccc(C(F)(F)F)cn1 | 4.736
